This is part of a sample that, as a whole, favours compounds with a hit. Of some 79,000 tested, about 15% had one in any assay. Values without a mark were called inactive. Active and inactive are the calls of the source. Rule as the data show it: active = growth inhibition above about 70%; inactive = the rest.
Key:
[1] = NCI Yeast Anticancer Drug Screen. Data for the rad50 strain (AID 155);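 also: 0% = growth of vehicle-only cultures of the same strain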; conditions: S. cerevisiae rad50 strain growth inhibition, stronger effect = higher value
In short: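 Readout: growth inhibition relative to vehicle-treated cultures. Compound exposure was carried out in a genetically defined yeast strain deficient in DNA damage repair.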

[2] = NCI Yeast Anticancer Drug Screen. Data for the mec2-1 strain (AID 157); conditions: S. cerevisiae mec2-1 strain, stronger effect = higher value
In short: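 Readout is yeast growth inhibition, normalised to vehicle-treated controls, in the mec2-1 strain exposed to compound.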

[3] = NCI Yeast Anticancer Drug Screen. Data for the sgs1 mgt1 strain (AID 161);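 also: 0% = growth of cultures given vehicle only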; conditions: S. cerevisiae sgs1 mgt1 strain, stronger effect = higher value
In short: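 This yeast growth screen uses a strain with defined DNA-repair lesions; compound-treated growth is compared with vehicle-treated growth.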

[4] = NCI Yeast Anticancer Drug Screen. Data for the cln2 rad14 strain (AID 165);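 also: 0% = growth equal to vehicle treated cultures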; conditions: S. cerevisiae cln2 rad14 strain, stronger effect = higher value
In short: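 Relative to vehicle controls, growth inhibition of compound-treated cln2 rad14 yeast was recorded.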

[5] = NCI Yeast Anticancer Drug Screen. Data for the bub3 strain (AID 167); conditions: S. cerevisiae bub3 mutant strain, stronger effect = higher value
In short: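 Readout: yeast growth inhibition, expressed relative to vehicle-only wells. The test organism is a mutant strain from a panel with lesions in DNA repair or checkpoint genes.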

[6] = NCI Yeast Anticancer Drug Screen. Data for the mlh1 rad18 strain (AID 175); conditions: S. cerevisiae mlh1 rad18 strain growth inhibition, stronger effect = higher value
In short: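 Test agents were incubated with a yeast strain of defined genotype (DNA damage repair defect). Inhibition of growth was derived by comparison with vehicle-exposed cultures.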

[7] = at 5.0 µM (retest, dose inferred, filed as 0.5)
[8] = at 50.0 µM (retest, dose inferred, filed as 5.0)

Row | Structure (SMILES) | growth inhibition [1, 7] | growth inhibition [1, 8] | growth inhibition ([1]; at 50.0 µM) | growth inhibition [2, 7] | growth inhibition [2, 8] | growth inhibition ([2]; at 50.0 µM) | growth inhibition [3, 7] | growth inhibition [3, 8] | growth inhibition ([3]; at 50.0 µM) | growth inhibition [4, 7] | growth inhibition [4, 8] | growth inhibition ([4]; at 50.0 µM) | growth inhibition [5, 7] [%] | growth inhibition [5, 8] | growth inhibition ([5]; at 50.0 µM) | growth inhibition [6, 7] | growth inhibition [6, 8] | growth inhibition ([6]; at 50.0 µM)
1 | CS/C(C#N)=C(\C#N)SC | 10% | 78% (active) | 79.2% (active) | 3% | 27% | 16.3% | 2% | 23% | 67.6% | 3% | 12% | 23.6% | 2 | 59% | 53.1% | 7% | 35% | 43.5%
2 | COc1cc2c(c(O)c1OC)-c1c(cc(OC)c(OC)c1OC)CC(C)C(C)C2 (configuration not stated) | -23% | 27% | 66.9% | -23% | 11% | 46.7% | -15% | 63% | 74.7% (active) | -10% | 61% | 51.5% | 9 | 53% | 60% | 6% | 59% | 18.7%
3 | O=[N+]([O-])c1ccccc1N=Nc1c(O)[nH]c2cccc(C(F)(F)F)c12 | 50% | 86% (active) | 93.9% (active) | 52% | 81% (active) | 18.5% | 60% | 90% (active) | 83.5% (active) | -60% | 92% (active) | 50.2% | 47 | 77% (active) | 46.5% | 84% (active) | 97% (active) | 95.1% (active)
4 | COc1ccc(/C=C2\CN(C)C/C(=C\c3ccc(OC)c(OC)c3OC)C2=O)c(OC)c1OC | 27% | 96% (active) | 85.4% (active) | 1% | 97% (active) | 93.5% (active) | 7% | 98% (active) | 92% (active) | 7% | 86% (active) | 91.2% (active) | 14 | 96% (active) | 95.8% (active) | -4% | 97% (active) | 91.3% (active)
5 | OC1CCC(COC(c2ccccc2)(c2ccccc2)c2ccccc2)O1 (configuration not stated) | -8% | 98% (active) | 98.6% (active) | 5% | 99% (active) | 98.5% (active) | -19% | 99% (active) | 98% (active) | 5% | 98% (active) | 98.2% (active) | 4 | 96% (active) | 99% (active) | 0% | 99% (active) | 98.1% (active)
6 | CCCCCCN(CCCCCC)CCC(=O)c1ccc2cc(Cl)c3ccccc3c2c1 | 29% | 90% (active) | 78.4% (active) | -28% | 95% (active) | 82% (active) | 33% | 95% (active) | 78.2% (active) | 3% | 88% (active) | 31.8% | 5 | 94% (active) | 33.2% | 17% | 91% (active) | 87.8% (active)
7 | COc1cccc2c1S(=O)(=O)C(c1ccccc1)=CC2=O | 45% | 99% (active) | 99.5% (active) | 48% | 99% (active) | 99.2% (active) | 55% | 99% (active) | 99.4% (active) | 12% | 98% (active) | 98.7% (active) | 58 | 97% (active) | 99.7% (active) | 69% | 99% (active) | 99.5% (active)
8 | Cc1ccc(S(=O)(=O)/C=C/C(=O)c2ccc3ccccc3c2)cc1 | 83% (active) | 86% (active) | 97.2% (active) | 96% (active) | 95% (active) | 98.4% (active) | 84% (active) | 96% (active) | 95.9% (active) | 20% | 91% (active) | 96.5% (active) | 47 | 96% (active) | 94.5% (active) | 88% (active) | 95% (active) | 97.1% (active)
9 | CCCCC#CC(=O)OCCCCC | -2% | 0% | -18.9% | 4% | 1% | -3.1% | 1% | 3% | -13.4% | -5% | -2% | 25.1% | 1 | 3% | -14.6% | -2% | -4% | -16.4%
10 | C/C(=N\NC(=S)N1CCCC1)c1cnccn1 | 61% | 98% (active) | 98.8% (active) | 56% | 99% (active) | 99% (active) | 77% (active) | 98% (active) | 99.3% (active) | 74% (active) | 98% (active) | 97.7% (active) | 33 | 97% (active) | 99% (active) | 80% (active) | 98% (active) | 99.1% (active)
11 | Cc1ccc(N2C(=O)C(Cl)=C(Cl)C2=O)cc1 | 11% | 99% (active) | 99.3% (active) | 12% | 100% (active) | 99.4% (active) | 20% | 100% (active) | 99.5% (active) | 8% | 99% (active) | 98.8% (active) | 16 | 99% (active) | 99.3% (active) | 14% | 100% (active) | 97.5% (active)
12 | C=C1CC2(C[C@@H](c3ccccc3)O[C@@H](c3ccccc3)C2)OC1=O (some centres not stated) | 20% | 97% (active) | 95% (active) | 4% | 98% (active) | 94.6% (active) | 2% | 98% (active) | 94.5% (active) | 35% | 97% (active) | 90.5% (active) | 33 | 98% (active) | 95.2% (active) | 15% | 98% (active) | 92.5% (active)
13 | Nc1ccc(O)c(=O)cc1 | -1% | 1% | 50.2% | -40% | 11% | 45.1% | 0% | 18% | 62.2% | -2% | 0% | 25.1% | -8 | 4% | 76.6% (active) | -2% | 15% | 59.9%
14 | N#CC(C(=O)CCc1nc2ccccc2[nH]1)c1c(Cl)cccc1Cl (configuration not stated) | -14% | 19% | -21.2% | 4% | 12% | 8.05% | 7% | 2% | 19.6% | -5% | 3% | -30.1% | -2 | 6% | 6.75% | -1% | 0% | 16.1%
15 | CC(CN(C)C)C(/C=C/c1ccccc1)=N\NC(=O)c1ccccc1 (configuration not stated) | -14% | 3% | 3.15% | -7% | -7% | 13.1% | -4% | 3% | 3.05% | -11% | -4% | 3.15% | -3 | -11% | -18.4% | 2% | 11% | -3.6%
16 | CCN(CC)Cc1cc(Nc2c3ccccc3nc3c2[nH]c2ccccc23)ccc1O | -6% | 18% | 82.5% (active) | 3% | 5% | 8.85% | -8% | -19% | 2.65% | 44% | 44% | -3% | 9 | 3% | -4.65% | -1% | -9% | 33.5%
17 | CCn1c(O)c(C=Nc2ccccc2)s/c1=N/Nc1nc(-c2ccc(O)c(O)c2)cs1 | 0% | 21% | 57% | -22% | 1% | 48.4% | -6% | 11% | 72.2% (active) | -10% | 6% | 41.5% | -7 | 38% | 79% (active) | -17% | 25% | 66%
18 | COc1ccc(/C(O)=C/c2nc3ccc([N+](=O)[O-])cc3[nH]c2=O)cc1 | 12% | 70% (active) | 78.9% (active) | 1% | 57% | 49.5% | -2% | 67% | 92.6% (active) | 3% | 77% (active) | 80.7% (active) | 2 | 46% | 26.9% | 2% | 68% | 90.8% (active)
19 | CN(Cc1ccccc1)C(c1ccccc1)C(O)C(O)(c1ccccc1)c1ccccc1 (configuration not stated) | -10% | 40% | 85.2% (active) | 10% | 78% (active) | 58.2% | -3% | 70% (active) | 87.3% (active) | -26% | 16% | 19.7% | -9 | 58% | 30.4% | 18% | 81% (active) | 72.5% (active)
